DRD3 agonist – activates the human D3 dopamine receptor. D3R DiscoveRx beta-arrestin cells, luminescence, 90 min. P35462. max activation, %. AID 652048. 410,000 compounds, 0.58% hits; in the data active = max activation above about 30%; also: 0% is about no effect
Target sequence (P35462 whole entry, looked up): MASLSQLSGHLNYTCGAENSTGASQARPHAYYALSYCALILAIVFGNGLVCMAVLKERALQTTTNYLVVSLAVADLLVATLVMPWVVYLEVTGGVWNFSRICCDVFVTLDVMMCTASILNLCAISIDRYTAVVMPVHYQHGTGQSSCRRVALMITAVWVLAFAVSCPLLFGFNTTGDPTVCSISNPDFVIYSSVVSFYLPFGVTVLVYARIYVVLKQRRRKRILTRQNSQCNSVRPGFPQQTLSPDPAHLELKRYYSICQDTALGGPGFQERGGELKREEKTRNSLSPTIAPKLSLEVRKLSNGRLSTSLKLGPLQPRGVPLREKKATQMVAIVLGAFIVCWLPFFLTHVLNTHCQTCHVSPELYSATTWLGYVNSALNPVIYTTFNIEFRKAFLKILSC
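Agonist mode: compounds and dopamine controls were applied to plated cells for 90 min at 37 degrees C after an overnight attachment at 1500 cells/well. Luminescent read-out followed 30 - 60 minutes at room temperature with DiscoveRx detection reagent.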
ATXN2 expr inh – reduces ATXN2 reporter expression in HEK-293 cells; HEK-293 ATXN2-luciferase reporter, luminescence, 24 h; Potency, µM (highest dose often 57 µM), without a hit: top-dose activity change, negative = inhibition, usual class: inhibitors; 360,000 compounds, 0.72% hits; AID 1745845; also: potency is read from the fitted curve at half-maximal effect; % is scaled to controls: 0 for no effect and ±100 for the full control effect; nearly all actives have a fitted effect of over 55% in size
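qHTS (up to 57 uM final) was run with 24 h compound exposure of reporter cells at 37 °C. Each well was multiplexed: SteadyGlo luminescence measured ATXN2-luciferase expression after a fluorogenic Gly-Phe-AFC viability readout (25 uM final).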
TGFb SMAD3 inh – inhibitors of TGF-b signaling. 410,000 compounds, 1.2% hits. HepG2 CAGA-GFP TGF-b/SMAD3 reporter, GFP fluorescence, 18 h; TGF-beta stimulated, 500 pg/mL final. Potency, µM (top dose mostly 46.1 µM), inactives show top-dose activity, negative = inhibition, hits mostly inhibitors. AID 588855; also: potency is read from the fitted curve at half-maximal effect; % is scaled to controls: 0 for no effect and ±100 for the full control effect; nearly all actives have a fitted effect of over 65% in size
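Read-out: total well GFP (ex488/em500-530) summed from mean per-cell fluorescence. Cells: HEPG2 CAGA-GFP, 1% FBS DMEM, 18 h at 37 degrees C with 500 pg/mL final TGF-beta. Unstimulated wells served as the full-inhibition control; stimulated DMSO wells = 0%.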
ATXN viability – viability counter-screen for ATXN expression inhibitors. S2 cells (HEK-293 line with an ATXN2-luciferase reporter) viability, CellTiter-Fluor protease fluorescence, 24 h. Potency, µM (titrated, usually from 56.7 µM), most hits filed as cytotoxic. 400,000 compounds, 0.49% hits; also: potency is read from the fitted curve at half-maximal effect; nearly all actives have a fitted effect of over 40% in size
HepG2 viability – counter-screen for TGF-b inhibitors: cytotoxicity in HepG2 cells; AID 588856; 410,000 compounds, 0.76% hits; HepG2 CAGA-GFP viability, ATP luminescence, 18 h; Potency, µM (highest dose often 46.1 µM), without a hit: at the highest dose activity change, negative = cytotoxicity, actives largely listed as cytotoxic; also: potency is read from the fitted curve at half-maximal effect
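CellTiter-Glo luminescence gave cytotoxicity after 18 hours at 37 degrees C. The cells were HepG2 CAGA-GFP in 1% FBS DMEM, stimulated with 500 pg/mL TGF-beta after compound addition. %Activity was normalised to no-cell wells (complete cell-killing) and DMSO (no toxicity), and curves were fitted and classified.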
D3 antag – blocks the human D3 dopamine receptor; max response, negative = inhibition, %; D3R cells, DiscoveRx beta-arrestin luminescence, antagonist mode; stronger effect = lower value; 360,000 compounds, 2.5% hits; in the data active = max response below about -50%; inconclusive = no clear call, values can overlap the other calls; also: % is scaled to controls: 0 for no effect and ±100 for the full control effect
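Cells plated overnight at 1500 cells/well, then exposed to library compounds with dopamine controls for 90 minutes at 37 degrees C. DiscoveRx reagent added for 30–60 minutes at room temperature; luminescence read, quantitative HTS format.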
Active calls of the source: *; i = inactive; u = inconclusive; x = no result given; ! = a repeat was not active. A selection: hits, their analogues and other compounds. The true share with any hit is near 4.7%. Unless noted, calls follow the shape of the dose curve; as a rule, active = well fitted curve in the direction sought with a large enough effect; inconclusive = small, poorly fitted or top-dose-only effect, or another doubt; inactive = no such curve, though single readings can be large; an effect the other way counts as inactive or inconclusive.

SMILES | DRD3 agonist | ATXN2 expr inh | TGFb SMAD3 inh | ATXN viability | HepG2 viability | D3 antag
O=C(O)CN1C(=O)C=CC1=O | -1 | x | 7% | u | -2% | -19
OC[C@H]1OC(O)C[C@@H](O)[C@H]1O (some centres undefined) | x | 8% | x | x | x | x
O=C(Nc1ccc2c(c1)OCCO2)C(c1cc2ccccc2o1)N1CCN(C/C=C/c2ccccc2)CC1 (centres undefined) | -6 | 15% | u | u | -20% | -111*
O=C(NCCN1CCc2ccccc2C1)C1CCN(S(=O)(=O)N2CCCCC2)CC1 | -29 | -12% | u | i | -14% | -66*
Cn1nc(-c2ccccn2)nc2c(=O)n(C)c(=O)nc1-2 | -18 | u | 2.2µM* | x | 2.8µM* | -69*
C=C1C(=O)OC(CCCCCCCC)C1C(=O)O (centres undefined) | x | 10% | x | x | x | x
COc1ccc(OC)c(CCNC(=O)c2ccc3c(c2)c(C)c(C)n3Cc2ccccc2)c1 | -5 | x | 0% | x | 0% | x
C=CCN1CCCC1CNC(=O)c1cc2[nH]nnc2cc1OC (centres undefined) | -86 | 1% | 7% | i | -13% | -81*
COC(=O)C1=C(C)NC(=O)CC1c1cc2c(cc1Br)OCO2 (centres undefined) | 3 | 4% | -1% | i | 3% | u
CNC(=O)OCc1nc(SSC(C)(C)C)n(C)c1COC(=O)NC | -8 | u | 11µM* | x | -77% | -14
O=C1C2CCCCN2C(=O)N1CCCN1CCN(c2ccc(F)cc2)CC1 (centres undefined) | -21 | -15% | -1% | i | 1% | -57*
Cc1nnc(NC(=O)CSc2nccn2-c2cccc(Cl)c2)s1 | -2 | x | -17% | x | -18% | x
O=C(NCCc1nnc2n1CCN(Cc1ccccn1)CC2)c1ccc(F)cc1 | x | x | x | i | x | x
CN[C@@H]1[C@@H](O)[C@@H](O[C@@H]2[C@@H](O)[C@H](O[C@H]3O[C@H](CN)[C@@H](O)[C@H](O)[C@@H]3O)[C@@H](N)C[C@@H]2NC(=O)[C@@H](O)CN)OC[C@]1(C)O | x | 5% | x | x | x | x
C#CCN(C[C@@H]1[C@@H](OC(=O)NCc2ccco2)[C@@H](OC(=O)NCc2ccco2)Cn2c(=O)n(CCCCCC)c(=O)n21)S(=O)(=O)c1ccc(C)cc1 | -9 | -21% | u | i | -11% | 2
COc1ccccc1Nc1nn2c(=O)c3ccc(C(=O)NCc4ccc(F)cc4)cc3nc2s1 | -9 | u | 3.2µM* | u | 4µM* | x
CC(C)(C)C(=O)OCOC(=O)[C@@H]1N2C(=O)[C@@H](N=CN3CCCCCC3)[C@H]2SC1(C)C | 32*! | -5% | -4% | i | -18% | 0
Cn1c(=O)c(C(=O)NNC(=O)c2ccc(Br)cc2)c(O)c2ccccc21 | 23 | -11% | 7.1µM* | u | -44% | -12
CCN(CC)c1ccc(NC(=O)CN2C(=O)c3cccnc3Sc3ccccc32)c(C)c1 | -1 | 41% | 46% | i | 29% | x
CCc1ccc2nc(N(Cc3cccnc3)C(=O)c3cccs3)sc2c1 | -9 | x | -1% | x | -8% | x
COCCNc1nc(Oc2cccc(NC(C)=O)c2)c2sccc2n1 | -1 | -9% | -10% | i | -38% | -1
Cc1ccccc1C(=O)Nc1ccc(OCc2cc(=O)n3ccccc3n2)cc1 | -17 | x | -16% | x | 0% | x
CC(C)c1ccccc1NC(=S)NC1CCN(Cc2ccccc2)CC1 | -40 | -12% | -5% | i | -9% | -79*
O=C(CCNS(=O)(=O)c1ccc(Br)s1)Nc1ccc(Cl)cc1 | 1 | -32% | u | i | -39% | -52*
CSCC[C@H](NC(=O)c1ccc(Cl)c([N+](=O)[O-])c1)c1nc2ccccc2[nH]1 | -30 | u | -5% | u | -13% | -95*
COc1ccc(Cc2nnc(SCC(=O)Nc3ccc(C)cc3C)[nH]c2=O)cc1 | -3 | -18% | -3% | i | -8% | -3
CNc1oc(Cc2ccccc2)nc1S(=O)(=O)c1ccccc1 | 4 | -34% | u | u | -63% | -89*

Screening data as filed in PubChem.
